Reference: the supplement of paper PMC12808144

Assays:
Mel-DCC-11 = test: cell viability relative to DMSO control (fraction of DMSO control); higher = less cytotoxic, active = 0.5 or less; conditions: 1 µM; 120 h
Method in brief: (§1)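 Patient-derived Mel-DCC-11, its resistant subline Mel-DCC-11-R (alone and with 8 µM of its selecting drug) and NHEM-hTERT immortalized melanocytes were exposed for 120 h to 315 approved anti-cancer drugs at 1 µM in duplicate. Luminescence was read with ATPlite 1step. Viability was normalised to vehicle controls and averaged over duplicates.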

NHEM-hTERT = test: as above; conditions: 1 µM; 120 h
Method in brief: as §1

Mel-DCC-11-R = test: cell viability relative to DMSO control (fraction of DMSO control); higher = less cytotoxic, active = 0.8 or less; conditions: 1 µM, 120 h
Method in brief: as §1

Measured: cell viability

Oc1c(I)cc(Cl)c2cccnc12 [Clioquinol]
inactive: Mel-DCC-11 0.864 | NHEM-hTERT 0.798 | Mel-DCC-11-R; vemurafenib co-treatment 0 µM 0.866 | Mel-DCC-11-R; vemurafenib co-treatment 8 µM 0.847

Cl.Cl.Cl.Cl.Cl.Cl.Cl.Cl.c1cc(CN2CCCNCCNCCCNCC2)ccc1CN1CCCNCCNCCCNCC1 [AMD 3100 octahydrochloride]
inactive: Mel-DCC-11 1.17 | NHEM-hTERT 1.14 | Mel-DCC-11-R; vemurafenib co-treatment 0 µM 0.999 | Mel-DCC-11-R; vemurafenib co-treatment 8 µM 0.984

Nc1ncnc2c1ncn2[C@@H]1O[C@H](CO)[C@@H](O)[C@@H]1O [Vidarabine]
inactive: Mel-DCC-11 1.1 | NHEM-hTERT 1.02 | Mel-DCC-11-R; vemurafenib co-treatment 0 µM 1.11 | Mel-DCC-11-R; vemurafenib co-treatment 8 µM 1.1

Nc1nc(Cl)nc2c1ncn2[C@@H]1O[C@H](CO)[C@@H](O)[C@@H]1F [Clofarabine]
active: Mel-DCC-11-R; vemurafenib co-treatment 8 µM 0.67
inactive: Mel-DCC-11 0.59 | NHEM-hTERT 0.53 | Mel-DCC-11-R; vemurafenib co-treatment 0 µM 0.91

CN1[C@@H]2CCC[C@H]1C[C@@H](NC(=O)c1nn(C)c3ccccc13)C2.Cl [Granisetron hydrochloride]
inactive: Mel-DCC-11 1.15 | NHEM-hTERT 1.07 | Mel-DCC-11-R; vemurafenib co-treatment 0 µM 0.924 | Mel-DCC-11-R; vemurafenib co-treatment 8 µM 1.07

N.N.O=C([O-])C1(C(=O)[O-])CCC1.[Pt+2] [Carboplatin]
inactive: Mel-DCC-11 1.13 | NHEM-hTERT 1.05 | Mel-DCC-11-R; vemurafenib co-treatment 0 µM 0.973 | Mel-DCC-11-R; vemurafenib co-treatment 8 µM 1.23

CC1(C)O[C@H]2CC(=O)OC[C@]23[C@H]2CC[C@@]4(C)[C@H](c5ccoc5)OC(=O)[C@H]5O[C@]54[C@]2(C)C(=O)C[C@@H]13 [Limonin]
inactive: Mel-DCC-11 1.1 | NHEM-hTERT 1.21 | Mel-DCC-11-R; vemurafenib co-treatment 0 µM 0.857 | Mel-DCC-11-R; vemurafenib co-treatment 8 µM 1.11
